PubChem BioAssay (NCATS)
Inconclusive results are not listed. Entries that show only a call come without a potency. Activity calls are given as the source filed them. The call rests on the fitted dose curve; in most records, active means well fitted curve in the direction sought with a large enough effect; inconclusive means small, poorly fitted or top-dose-only effect, or another doubt; inactive means no such curve, though single readings can be large; an effect the other way counts as inactive or inconclusive.

Experiments:
[1] = qHTS of pediatric cancer cell lines to identify multiple opportunities for drug repurposing: Primary screen for Rh30 cells (AID 1347107); further: series mostly up to about 46 µM; nearly all actives have a fitted effect of over 75% in size
How it was run: (§1)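 Cells (500-1,000/well) in growth media were settled 5 h at 37 degrees C, then given compounds for 48 h. Viability was read as CellTiter-Glo luminescence. Primary runs used MIPE at 11 points (0.78 nM-46 µM) and NPC at 8 points (0.59 nM-46 µM); follow-ups used 11 points.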

[2] = qHTS of pediatric cancer cell lines to identify multiple opportunities for drug repurposing: Primary screen for Rh41 cells (AID 1347108); further: nearly all actives have a fitted effect of over 70% in size; further: potency means the concentration at half of the fitted maximal effect
How it was run: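 CRCs from 8- or 11-point titrations (lowest final 0.59 nM NPC, 0.78 nM MIPE). Cell viability: CellTiter-Glo after 48 h incubation, 15 min room-temperature development, luminescence imaging.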

[3] = qHTS of pediatric cancer cell lines to identify multiple opportunities for drug repurposing: Confirmatory screen for NB-EBc1 cells (AID 1347115);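 further: cells exposed to compound for 48 h before the viability read; nearly all actives have a fitted effect of over 45% in size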
How it was run: as §1

[4] = qHTS of pediatric cancer cell lines to identify multiple opportunities for drug repurposing: Confirmatory screen for SJ-GBM2 cells (AID 1347116); further: nearly all actives have a fitted effect of over 60% in size; further: potency means the concentration at half of the fitted maximal effect
How it was run: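 Viability measured as metabolically active cells via CellTiter-Glo luminescence following 48 hours of compound exposure, 11-point dilutions in confirmatory testing. 500-1,000 cells/well plated 5 hours before dosing; controls were DMSO and 2.3 µM bortezomib.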

[5] = qHTS of pediatric cancer cell lines to identify multiple opportunities for drug repurposing: Confirmatory screen for control Hh wild type fibroblast cells (AID 1347121); further: nearly all actives have a fitted effect of over 70% in size
How it was run: as §1

[6] = qHTS of pediatric cancer cell lines to identify multiple opportunities for drug repurposing: Confirmatory screen for Rh41 cells (AID 1347123);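 further: 48 h compound exposure; nearly all actives have a fitted effect of over 60% in size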; further: potency means the concentration at half of the fitted maximal effect
How it was run: as §1

[7] = qHTS of pediatric cancer cell lines to identify multiple opportunities for drug repurposing: Confirmatory screen for A673 cells (AID 1347110);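 further: cells exposed to compound for 48 h before the viability read; nearly all actives have a fitted effect of over 65% in size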; further: potency means the concentration at half of the fitted maximal effect
How it was run: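 Concentration-response curves came straight from titrations: 11 points (0.78 nM to 46 µM) for MIPE and several concentrations (0.59 nM to 46 µM) for NPC in primary, 11 points in follow-up. Readout: ATP luminescence at 48 h.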

[8] = qHTS of pediatric cancer cell lines to identify multiple opportunities for drug repurposing: Confirmatory screen for SK-N-MC cells (AID 1347111);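 further: cells exposed to compound for 48 h before the readout; nearly all actives have a fitted effect of over 70% in size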; further: potency means the concentration at half of the fitted maximal effect
How it was run: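 Metabolically active cells were quantified by ATP-dependent luminescence (CellTiter-Glo, 15 min at room temperature) following 48 h treatment. Cells had been plated at 500-1,000 per well and settled for 5 h beforehand.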

[9] = qHTS of pediatric cancer cell lines to identify multiple opportunities for drug repurposing: Confirmatory screen for BT-12 cells (AID 1347112); further: nearly all actives have a fitted effect of over 55% in size; further: potency means the concentration at half of the fitted maximal effect
How it was run: as §1

[10] = qHTS of pediatric cancer cell lines to identify multiple opportunities for drug repurposing: Confirmatory screen for LAN-5 cells (AID 1347113); further: nearly all actives have a fitted effect of over 65% in size; further: potency means the concentration at half of the fitted maximal effect
How it was run: as §1

[11] = qHTS of pediatric cancer cell lines to identify multiple opportunities for drug repurposing: Confirmatory screen for BT-37 cells (AID 1347117); further: nearly all actives have a fitted effect of over 55% in size; further: potency means the concentration at half of the fitted maximal effect
How it was run: as §1

[12] = qHTS of pediatric cancer cell lines to identify multiple opportunities for drug repurposing: Confirmatory screen for U-2 OS cells (AID 1347122); further: nearly all actives have a fitted effect of over 65% in size; further: potency means the concentration at half of the fitted maximal effect
How it was run: as §1

[13] = qHTS of pediatric cancer cell lines to identify multiple opportunities for drug repurposing: Confirmatory screen for Rh30 cells (AID 1347126); further: nearly all actives have a fitted effect of over 55% in size; further: potency means the concentration at half of the fitted maximal effect
How it was run: as §1

[14] = qHTS of pediatric cancer cell lines to identify multiple opportunities for drug repurposing: Confirmatory screen for SK-N-SH cells (AID 1347129);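 further: cells exposed to compound for 48 h before viability read; nearly all actives have a fitted effect of over 60% in size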; further: potency means the concentration at half of the fitted maximal effect
How it was run: as §1

[15] = target: N-terminal Xaa-Pro-Lys N-methyltransferase 1 (Homo sapiens) (UniProt Q9BV86); test: qHTS Assay for Inhibitors of N-terminal methyltransferase 1 (NTMT1): LOPAC validation of the NTMT1 SAHH-coupled ThioGlo3 Assay (AID 1347143);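 further: SAH from peptide methylation measured as thiol fluorescence via SAHH coupling and ThioGlo3; nearly all actives have a fitted effect of over 70% in size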
N-terminal Xaa-Pro-Lys N-methyltransferase 1 (Homo sapiens), sequence (Q9BV86 whole entry, looked up): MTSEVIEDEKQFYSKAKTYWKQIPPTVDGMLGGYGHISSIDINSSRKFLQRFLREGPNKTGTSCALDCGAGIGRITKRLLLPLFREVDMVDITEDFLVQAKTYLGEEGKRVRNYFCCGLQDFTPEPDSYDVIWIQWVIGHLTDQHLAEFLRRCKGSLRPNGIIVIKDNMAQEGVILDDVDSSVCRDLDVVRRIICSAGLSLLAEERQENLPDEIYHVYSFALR
How it was run: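 In this qHTS pilot against the LOPAC set, 125nM NTMT1 met compounds tested at multiple concentrations, and fluorescence was normalized to background.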

[16] = qHTS of pediatric cancer cell lines to identify multiple opportunities for drug repurposing: Confirmatory screen for MG 63 (6-TG R) cells (AID 1347119); further: nearly all actives have a fitted effect of over 55% in size
How it was run: as §1

[17] = qHTS of pediatric cancer cell lines to identify multiple opportunities for drug repurposing: Confirmatory screen for NB1643 cells (AID 1347109); further: nearly all actives have a fitted effect of over 45% in size
How it was run: as §1

[18] = qHTS of pediatric cancer cell lines to identify multiple opportunities for drug repurposing: Confirmatory screen for Rh18 cells (AID 1347125); further: nearly all actives have a fitted effect of over 55% in size
How it was run: as §1

[19] = qHTS of pediatric cancer cell lines to identify multiple opportunities for drug repurposing: Confirmatory screen for OHS-50 cells (AID 1347128)
How it was run: as §1

For `CN(C)CCCN1c2ccccc2CCc2ccc(Cl)cc21`, the outcome [1] was “inactive”, the Potency [2] was “inactive” and the Potency [3] was “inactive”. For the same compound, the Potency [4] was “inactive”, the Potency [5] was “inactive” and the Potency [6] was 10.4 µM (active).
In the case of `CC(C(=O)O)c1cccc(C(=O)c2ccccc2)c1` (stereo unspecified), the outcome [1] is reported as “inactive” and the Potency [2] is reported as “inactive”.
For `CN1CCN(CCCN2c3ccccc3Sc3ccc(Cl)cc32)CC1`, the outcome [1] was “inactive”, the Potency [2] was “inactive” and the Potency [7] was 7.37 µM (active). For the same compound, the Potency [8] was 3.69 µM (active), the Potency [9] was 16.5 µM (active) and the Potency [10] was 16.5 µM (active). The Potency [3] was “inactive”, the Potency [11] was 16.5 µM (active) and the Potency [5] was “inactive”. For the same compound, the Potency [12] was 5.85 µM (active), the Potency [6] was 11.7 µM (active) and the Potency [13] was 18.5 µM (active). The Potency [14] was 20.9 µM (active).
For `Nc1ccn([C@H]2CC[C@@H](CO)O2)c(=O)n1`, the outcome [1] was “inactive”, the Potency [2] was “inactive” and the Potency [15] was “inactive”.
With `CC#C[C@]1(O)CC[C@H]2[C@@H]3CCC4=CC(=O)CCC4=C3[C@@H](c3ccc(N(C)C)cc3)C[C@@]21C` the outcome [1] was “inactive”, the Potency [2] was 0.743 µM (active) and the Potency [9] was “inactive”. The Potency [3] was “inactive”, the Potency [4] was “inactive” and the Potency [16] was “inactive”. The Potency [5] was “inactive” and the Potency [6] was 23.3 µM (active).
For `CC(C)Cc1ccc(C(C)C(=O)O)cc1` (stereo unspecified), the outcome [1] was “inactive”, the Potency [2] was “inactive” and the Potency [17] was “inactive”. The Potency [7] was 6.57 µM (active), the Potency [8] was 3.69 µM (active) and the Potency [9] was “inactive”. For the same compound, the Potency [3] was “inactive”, the Potency [4] was 1.31 µM (active) and the Potency [11] was “inactive”. For the same compound, the Potency [16] was “inactive”, the Potency [5] was “inactive” and the Potency [6] was 4.65 µM (active). For the same compound, the Potency [18] was “inactive”, the Potency [13] was “inactive” and the Potency [19] was “inactive”. The Potency [14] was “inactive”.
With `NC12CC3CC(CC(C3)C1)C2` the outcome [1] was “inactive”, the Potency [2] was “inactive” and the Potency [17] was “inactive”. The Potency [7] was “inactive”, the Potency [8] was “inactive” and the Potency [9] was “inactive”. For the same compound, the Potency [10] was “inactive”, the Potency [4] was “inactive” and the Potency [11] was “inactive”. For the same compound, the Potency [5] was “inactive”, the Potency [12] was “inactive” and the Potency [6] was “inactive”. The Potency [18] was “inactive”, the Potency [13] was “inactive” and the Potency [19] was “inactive”. The Potency [14] was “inactive” and the Potency [15] was “inactive”.
With `CCN1CCCC1CNC(=O)c1cc(S(=O)(=O)CC)c(N)cc1OC` (stereo unspecified) the outcome [1] was “inactive”, the Potency [2] was “inactive” and the Potency [15] was “inactive”.
For `COc1ccc2[nH]cc(CCNC(C)=O)c2c1`, the outcome [1] was “inactive” and the Potency [2] was “inactive”.
For `CC(C)NCC(O)COc1ccc(CCOCC2CC2)cc1` (stereo unspecified), the outcome [1] was “inactive” and the Potency [2] was “inactive”.
With `Nc1nnc(-c2cccc(Cl)c2Cl)c(N)n1` the outcome [1] was “inactive” and the Potency [2] was “inactive”.
In the case of `C[C@](N)(Cc1ccc(O)c(O)c1)C(=O)O`, the outcome [1] is reported as “inactive” and the Potency [2] is reported as “inactive”.
With `Cc1cc(C(C)(C)C)c(O)c(C)c1CC1=NCCN1` the outcome [1] was “inactive”, the Potency [2] was “inactive” and the Potency [15] was “inactive”.
For `Cc1cn([C@H]2C[C@H](N=[N+]=[N-])[C@@H](CO)O2)c(=O)[nH]c1=O`, the outcome [1] was “inactive” and the Potency [2] was “inactive”.
In the case of `COc1nc(C)nc(Cl)c1NC1=NCCN1`, the outcome [1] is reported as “inactive” and the Potency [2] is reported as “inactive”.
For `O=C(CCCN1CCC(O)(c2ccc(Cl)cc2)CC1)c1ccc(F)cc1`, the outcome [1] was “inactive”, the Potency [2] was “inactive” and the Potency [15] was “inactive”.
